sEH inhibitor = soluble epoxide hydrolase inhibitors, primary screen, biochemical, human sEH | inhibition, % at 2 µM | 0.34% of 91,000 active | recombinant human sEH enzymatic activity assay; in the data active means inhibition above about 80%
Target sequence (P34913 whole entry, looked up): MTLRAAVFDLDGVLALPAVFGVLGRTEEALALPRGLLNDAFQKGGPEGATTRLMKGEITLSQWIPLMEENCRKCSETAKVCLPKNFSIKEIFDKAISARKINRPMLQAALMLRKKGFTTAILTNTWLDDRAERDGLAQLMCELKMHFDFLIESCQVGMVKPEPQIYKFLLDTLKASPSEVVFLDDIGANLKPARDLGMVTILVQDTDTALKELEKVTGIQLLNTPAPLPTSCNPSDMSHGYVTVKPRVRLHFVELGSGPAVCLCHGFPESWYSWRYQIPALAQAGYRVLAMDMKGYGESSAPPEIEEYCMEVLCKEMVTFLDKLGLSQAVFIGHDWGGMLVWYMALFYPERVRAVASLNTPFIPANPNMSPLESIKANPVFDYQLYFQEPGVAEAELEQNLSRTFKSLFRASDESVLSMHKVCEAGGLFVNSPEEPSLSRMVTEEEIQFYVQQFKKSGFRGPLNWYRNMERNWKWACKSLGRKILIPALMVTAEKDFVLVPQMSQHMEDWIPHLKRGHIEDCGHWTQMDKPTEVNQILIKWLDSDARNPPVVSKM
sEH activator = soluble epoxide hydrolase activators, primary screen, biochemical, human sEH. AID 717, 2007. activation, % at 2 µM. 0.04% of 91,000 active. purified human sEH enzymatic activity, activator screen. Bifunctional epoxide hydrolase 2 (Homo sapiens), P34913; in the data active means activation above about 37%
Cav32 inh = Cav3.2 calcium influx blockers – cell-based, Fluo-4 calcium fluorescence, FDSS, MLSMR library, primary screen | Voltage-dependent T-type calcium channel subunit alpha-1H (Homo sapiens), O95180 | Cav3.2-expressing cells; stronger effect = lower value | B-score at 10 µM | 4% of 100,000 active;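 active means single-dose well whose peak fluorescence ratio is a statistical outlier from its plate by either plate-standardised score or position-corrected B-score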
PostGolgi ctrl = growth inhibition of yeast control strain, primary screen, counter-screen for post-Golgi transport modulator project; efflux-deficient yeast background strain, growth absorbance A615, 16 h; inhibition, % at 10 µM; 5% of 98,000 active
PostGolgi yeast = phenotypic screen on post-Golgi transport, primary screen; inhibition, % at 10 µM; post-Golgi transport phenotypic cell assay; 0.9% of 98,000 active; AID 739, 2007;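 further: yeast cells grown in 1536-well plates; yeast grown about 18 h at 30C before absorbance read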
An asterisk follows results filed as active; · = no result shown. An excerpt weighted towards active compounds, which were near 7.8% of everything screened. Unless noted, no stated cut-off is given here; in the data, active means inhibition above about 30%; inactive means the rest.

SMILES	sEH inhibitor	sEH activator	Cav32 inh	PostGolgi ctrl	PostGolgi yeast
CC(=O)Nc1ccccc1C(=O)C(=O)Nc1cccc(F)c1	-43	39*	0.25	·	·
O=c1[nH]cnc2c([N+](=O)[O-])cccc12	9	-8	1.1	32*	-2
O=C(OCC#CCSc1nnc(-c2ccncc2)o1)c1cccs1	-1	0	-4.3*	-9	-7
O=C(CSc1nnc(CNc2ccccc2)o1)N1CCCc2ccccc21	-10	8	·	-5	9
N#Cc1c(NC(=O)c2ccccc2)sc2c1CCC2	-3	4	0.86	15	-16
Cc1ccc(-c2nnc3n2N=C(c2ccccc2Br)CS3)cc1	10	-12	-4*	19	3
COC(=O)c1nnn(-c2nonc2N)c1CSc1ccccn1	·	·	0.31	8	24
O=P(CCC(F)(F)F)(CCC(F)(F)F)CCC(F)(F)F	6	-6	-0.042	4	-3
O=C(Nc1cccc(F)c1)N(Cc1ccc(Cl)cc1)CC(O)C(F)(F)F (centres undefined)	2	0	-7.2*	58*	13
Cc1ccc(NC(=O)c2ccc(-c3nn(C)c(=O)c4ccccc34)cc2)cc1	8	-11	0.88	-3	3
CCCOC(=O)C1=C(C)NC2=C(C(=O)C(C(=O)OC)C(C)C2)C1c1ccc(N(CC)CC)cc1 (centres undefined)	-8	8	-7.3*	2	4
Cn1c(CN2CCN(c3ccc(Cl)cc3)CC2)nc2ccccc21	-4	4	-1.4	6	5
O=C(Oc1c(Cl)cc(Cl)c2ccccc12)N1CCCC1	0	2	-1.1	32*	3
CC(=O)Nc1ccccc1O	·	·	0.4	·	·
COc1ccc(-c2nc3n(n2)C(=O)CC(c2ccco2)S3)cc1 (centres undefined)	·	·	0.13	41*	4
CN(C)/C=C/C(=O)c1nnn(C2CCCCC2)c1NC1CCCCC1	-15	16	-0.017	31*	-6
Cc1ccccc1Cc1c(C)nc2c(C(=O)NCc3ccco3)cnn2c1C	-6	6	-5.2	42*	-14
CC(=O)Nc1cccc(-c2csc(Nc3ccccn3)n2)c1	-4	6	-1.9	12	-15
CC(C)C1CC(O)(C2(O)CCCCC2)ON1 (centres undefined)	·	·	0.41	28	1
Fc1ccc(C(c2ccc(F)cc2)N2CCN(C/C=C/c3ccccc3)CC2)cc1	·	·	-4.5*	·	·
COc1ccccc1CNC(=O)c1oc2ccc(S(=O)(=O)N3CCCC3)cc2c1C	11	-10	·	31*	1
COc1cccc(CNc2ccc(Br)cn2)c1O	-2	1	-6.5*	12	-4
O/N=C/c1cc(Br)ccc1OCc1ccc(F)cc1	10	-11	-4.6*	·	·
OC(CN(c1ccccc1)c1ccccc1)Cn1cnc2ccccc21 (centres undefined)	-1	0	-5*	32*	-1
COCCn1c(=O)c2cc3c(=O)n(CCOC)c(=O)c3cc2c1=O	-2	0	-0.21	3	-3
SMILES	sEH inhibitor	sEH activator	Cav32 inh	PostGolgi ctrl	PostGolgi yeast
O=C(CCCSc1ccccc1)Nc1nc(-c2ccccn2)cs1	-1	4	-6.3*	8	8
CC1(C)Oc2ccc3ccc(=O)oc3c2/C(=C/NC2CCCCC2)C1=O	-4	4	-3.9	·	·
COc1cc(Nc2nc(-c3ccccc3)c3cc(C)ccc3n2)cc(OC)c1OC	·	·	·	35*	-1
O=C(Nc1ccccc1N1CCN(C(=O)c2ccccc2)CC1)c1cc2ccccc2o1	4	-3	0.85	36*	-4
Cc1ccc2nc(-c3ccncc3)cc(-c3ccccc3)c2c1	5	-3	-3.1	42*	7
CC(C(=O)Nc1ncn[nH]1)N1C(=O)c2ccccc2C1=O (centres undefined)	7	-7	0.12	·	·
CCCNC(=O)C1(CC2CC(c3ccccc3)=NO2)CCN(C(=O)CCCCCBr)CC1 (centres undefined)	·	·	0.38	·	·
O=C(O)C[C@H]1c2ccccc2S(=O)(=O)N1c1ccccc1	·	·	-0.0096	·	·
O=C(Nc1ccc(F)c(F)c1)NC1CCCCC1	90*	-90	0.13	9	10
O=C(NCc1ccc(N2CCCC2=O)cc1)NC1CCCCC1	80*	-80	-0.18	4	-4
CCOC(=O)C(C)Sc1cc(CS(=O)(=O)c2ccccc2)nc(-c2ccccc2)n1 (centres undefined)	1	1	-5.8*	18	14
O=c1c2c(-c3cccs3)csc2ncn1-c1ccc(Br)cc1	-1	4	-2.4	38*	-14
CCC(=O)NCCSc1c[nH]c2ccccc12	·	·	0.11	3	2
CC(C)OC(=O)c1cc2c(ccn2C)n1CC(=O)N1CCC(Cc2ccccc2)CC1	0	1	-7.9*	25	-2
O=C(Nc1ccccc1)N1CCCC(c2nc(-c3cccs3)no2)C1 (centres undefined)	·	·	-0.99	27	2
CCOC(=O)C1CCN(C(=O)c2oc3ccc(S(=O)(=O)N4CC(C)CC(C)C4)cc3c2C)CC1 (centres undefined)	-20	21	-5.9*	5	2
CCOC(=O)c1c(C)nc2sc(C(=O)Nc3ccc(C(C)=O)cc3)c(N)c2c1-c1ccc(OC)cc1	-15	18	0.036	8	-7
Cc1sc2ncnc(NCC3CCCO3)c2c1C (centres undefined)	-5	7	-7.6*	0	3
O=C(CN1CCN(c2ccccc2)CC1)Nc1cccc(C(F)(F)F)c1	11	-13	1	1	-13
COc1ccc(NC(=O)CSc2nnc(Cc3cccn3C)n2-c2ccc(OC)cc2)cc1	·	·	-8.1*	3	1
CC(C)(C)c1ccc(/C([O-])=C(/C(=S)NCc2ccco2)[n+]2ccccc2)cc1	0	1	-0.98	-3	-6
Cc1cc(C)c2c(N)c(S(=O)c3ccc(C(C)(C)C)cc3)sc2n1 (centres undefined)	10	-7	-2.2	13	-2
O=C(c1ccc(Cl)cc1)c1cc(-c2ccccn2)c(N2CCOCC2)s1	-15	14	1.4	49*	4
CCCn1nc(-c2ccccc2)c2nc3ccccc3nc21	·	·	-2.2	4	-6
COC(=O)c1[nH]c2ccc(C)cc2c1NC(=O)CN1CCCc2ccccc21	4	1	-2.9	48*	-2
CCOC(=O)C(NC(=O)Nc1ncccn1)(Oc1ccccc1)C(F)(F)F (centres undefined)	6	-6	0.32	32*	-1

Source: PubChem (several laboratories)
